In all, about 5,500 compounds went through this assay and about 2,000 (36%) were called active. Roughly 18% stayed inconclusive and do not appear here. Cut-off read from the data, not from the text of the source: active = normalized growth mostly below about 0.91 (no sharp cut-off); inconclusive = no clear call, values can overlap the other calls; inactive = mostly above about 0.92. This is one part of the list.
Experiment: chemical genetic growth profiling, strain panel (AID 1159580);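 note: tested at 20 µM; growth read once vehicle control cultures reached saturation at 30 °C; 1 = growth at the plate median or of vehicle wells; lower values mean less growth of the strain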
Conditions: growth OD
[1] = S. cerevisiae deletion strains, locus YAL013W, strain DEP1, active compounds read low
[2] = S. cerevisiae deletion strains, locus YDR150W, strain NUM1, active compounds read low
[3] = S. cerevisiae deletion strains, locus YNL322C, strain KRE1, active compounds read low
[4] = S. cerevisiae deletion strains, locus YPL241C, strain CIN2, active compounds read low

Measured: normalized growth

CC1C(=O)N(C)C(=O)c2nc[nH]c21 (configuration not stated)
inactive: [1] 0.997 | S. cerevisiae deletion strains, locus YAL040C, strain CLN3, active compounds read low 0.993 | S. cerevisiae deletion strains, locus YCL061C, strain MRC1 (second series), active compounds read low 1 | [2] 1.01 | S. cerevisiae deletion strains, locus YDR363W, strain ESC2, active compounds read low 0.998 | S. cerevisiae deletion strains, locus YER002W, strain NOP16, active compounds read low 1 | S. cerevisiae deletion strains, locus YGR229C, strain SMI1, active compounds read low 0.992 | S. cerevisiae deletion strains, locus YMR307W, strain GAS1, active compounds read low 0.991 | S. cerevisiae deletion strains, locus YNL128W, strain TEP1, active compounds read low 1 | S. cerevisiae deletion strains, locus YNL175C, strain NOP13, active compounds read low 1 | S. cerevisiae deletion strains, locus YNL197C, strain WHI3, active compounds read low 0.989 | S. cerevisiae deletion strains, locus YNL224C, strain SQS1, active compounds read low 1 | [3] 0.992 | S. cerevisiae deletion strains, locus YOR083W, strain WHI5 (second series), active compounds read low 1.02 | [4] 1

Cc1nn(C)c(C)c1NS(=O)(=O)c1cc(Cl)sc1Cl
inactive: [1] 1 | S. cerevisiae deletion strains, locus YBR229C, strain ROT2, active compounds read low 1.03 | S. cerevisiae deletion strains, locus YDL101C, strain DUN1, active compounds read low 1.05 | S. cerevisiae deletion strains, locus YDL134C, strain PPH21, active compounds read low 1.02 | [2] 0.956 | S. cerevisiae deletion strains, locus YEL061C, strain CIN8, active compounds read low 1.03 | S. cerevisiae deletion strains, locus YGR078C, strain PAC10, active compounds read low 1.01 | S. cerevisiae deletion strains, locus YHR030C, strain SLT2, active compounds read low 1.04 | S. cerevisiae deletion strains, locus YHR087W, strain rtc3, active compounds read low 1.03 | S. cerevisiae deletion strains, locus YJL187C, strain SWE1, active compounds read low 1.02 | S. cerevisiae deletion strains, locus YJR043C, strain POL32, active compounds read low 1.01 | S. cerevisiae deletion strains, locus YJR075W, strain HOC1, active compounds read low 1.02 | S. cerevisiae deletion strains, locus YLR039C, strain RIC1, active compounds read low 1 | S. cerevisiae deletion strains, locus YLR058C, strain SHM2 (second series), active compounds read low 1.03 | S. cerevisiae deletion strains, locus YLR085C, strain ARP6, active compounds read low 1.03 | S. cerevisiae deletion strains, locus YLR262C, strain YPT6, active compounds read low 0.993 | S. cerevisiae deletion strains, locus YML094W, strain GIM5, active compounds read low 1.01 | S. cerevisiae deletion strains, locus YMR219W, strain ESC1, active compounds read low 1.01 | S. cerevisiae deletion strains, locus YMR263W, strain SAP30, active compounds read low 0.914 | S. cerevisiae deletion strains, locus YNL153C, strain GIM3, active compounds read low 1.04 | S. cerevisiae deletion strains, locus YNL298W, strain CLA4 (second series), active compounds read low 1.04 | [3] 1.01 | S. cerevisiae deletion strains, locus YNR030W, strain Alg12, active compounds read low 1.01 | S. cerevisiae deletion strains, locus YPL055C, strain LGE1, active compounds read low 1.01 | [4] 1.01 | S. cerevisiae deletion strains, locus YPR135W, strain CTF4, active compounds read low 1.14 | S. cerevisiae strains, strain wild type, active compounds read low 1.02
